# Bioassay records as filed in PubChem.
# Sfp inh: blocks B. subtilis Sfp PPTase activity; Biochemical Sfp PPTase activity, qHTS; AID 1490; hit rate 3.5% among 310,000; Q9F4F7; Potency, µM, for inactives: largest response in the series, negative = inhibition, most hits filed as inhibitors;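 further: the enzyme is Sfp with the accession as filed and its product quenches rhodamine fluorescence; potency means the concentration at half of the fitted maximal effect; 0% = enzyme reaction without inhibitor and -100% = no enzyme wells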
#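 Fluorescence-quenching assay with 15 nM Sfp, 5 uM rhodamine-CoA and 12.5 uM BHQ-2-labelled ybbR peptide in pH 7.6 Hepes/MgCl2 buffer. Enzyme was pre-incubated with compound for 15 min at room temperature. Rate was taken from the 30-min fluorescence change (525/598 nm).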
# FBPA coupling cs: counter-screen for Giardia aldolase inhibitors: coupling enzyme system | coupling enzyme system counterscreen, AmpLite Red fluorescence | hit rate 0.67% among 290,000 | activity change, negative = inhibition, % at 58.2 µM, hits read low; in the data active means activity change below about -30%
#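 Compounds tested against the coupling enzymes alone at 57.5 uM final; readout was AmpLite Red fluorescence (525/598 nm) after 20 min at RT.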
# Tau FP inhib: blocks human tau fibril formation measured by polarization; P10636; K18 P301L tau heparin fibrillization, Alexa594 FP, 6 h; Potency, µM (top dose mostly 57.7 µM), inactives show at the highest dose activity, negative = inhibition, actives largely listed as inhibitors; hit rate 0.39% among 280,000; further: potency means the concentration at half of the fitted maximal effect; nearly all actives have a fitted effect of over 55% in size
# Target sequence (P10636 561-689 P618L limits assumed): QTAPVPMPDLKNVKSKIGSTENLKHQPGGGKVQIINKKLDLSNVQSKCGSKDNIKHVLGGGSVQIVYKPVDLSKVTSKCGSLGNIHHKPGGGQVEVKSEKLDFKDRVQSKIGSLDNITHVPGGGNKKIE
#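 Quantitative HTS format: compounds meet 15 uM recombinant K18 P301L tau and Alexa 594-tau tracer in 100 mM sodium acetate pH 7; 20 uM heparin triggers fibrillization at 37 C over 6 hr; FP gives the signal.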
# Tau ThT inhib: blocks human tau fibril formation measured by thioflavin T; P10636; recombinant tau K18 P301L, heparin-induced fibrillization, ThT fluorescence; Potency, µM (series often up to 57.4 µM), without a hit: at the top dose activity, negative = inhibition, hits mostly inhibitors; hit rate 2.1% among 270,000; AID 1460; further: potency means the concentration at half of the fitted maximal effect; nearly all actives have a fitted effect of over 55% in size
#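 Heparin-induced fibrillization of the P301L-mutant K18 repeat-domain fragment of human tau was followed by ThT binding in quantitative high-throughput format.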
# Tau fluor counter: counter-screen for tau fibril formation inhibitors. hit rate 0.93% among 280,000. tau K18 P301L Alexa594 fluorescence, heparin fibrillization. Potency, µM (titrated, usually from 57.7 µM), without a hit: at the highest dose activity change, negative = decrease; further: potency means the concentration at half of the fitted maximal effect; nearly all actives have a fitted effect of over 55% in size
#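 Human tau K18 P301L (15 uM unlabeled, 0.24 uM Alexa 594-labeled) in 100 mM sodium acetate pH 7 with 20 uM heparin, 6 hr at 37 C. ThT 30 uM added, 1 hr ambient; Alexa 594 FP and total fluorescence read at 555/632 nm.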
# An asterisk follows results filed as active; ? = inconclusive; . = no result shown; ! = not active in a repeat; [ ] = another dose, or the depositor's remark. A selection: hits, their analogues and other compounds. The true share with any hit is near 5.2%. Unless noted, the call rests on the fitted dose curve; in most records, active means well fitted curve in the direction sought with a large enough effect; inconclusive means small, poorly fitted or top-dose-only effect, or another doubt; inactive means no such curve, though single readings can be large; an effect the other way counts as inactive or inconclusive. Unless noted, on the % scale 0 is the no-effect control and ±100 the full control effect.
SMILES,Sfp inh,FBPA coupling cs,Tau FP inhib,Tau ThT inhib,Tau fluor counter
CCOc1ccc(NS(=O)(=O)c2ccc3[nH]c4c(c3c2)CCCCC4)cc1,.,.,10%,-6%,14µM*[quencher]
O=C(O)c1cccc(N/N=C/C2=C(Cl)c3cc(Cl)ccc3SC2)c1,-22%,11,?,6.3µM*,?
COc1ccc(-c2nnc3sc(C4CCCCC4)nn23)cc1OC,0%,-2,4%,-22%,-12%
Cc1cc(NC(=O)COc2cccc3cccnc23)no1,-26%,-32*,2%,?,-11%
COc1ccc(C)cc1Nc1n[n+](-c2ccccc2)c(-c2ccc(OC)c(OC)c2OC)s1,-28%,-2,.,.,.
CCOC(=O)c1cnc2cc(C(F)(F)F)ccc2c1Nc1ccc(F)cc1F,.,.,-1%,4%,-4%
Cc1ccccc1-c1cc(Nc2ccc(F)cc2)ncn1,-4%,2,-3%,6%,-28%
CCc1ccc2[nH]c(=O)c(C(c3nnnn3CCOC)N3CCN(c4ccc(F)cc4)CC3)cc2c1 (stereo not drawn),18µM*,-16,11%,?,-22%
CCOc1c(Cl)cc(CNCC(O)c2ccccc2)cc1OC (stereo not drawn),3%,3,0%,3%,-6%
COc1ccccc1NC(=O)c1cnc(SCC(=O)N2CCCc3ccccc32)n(C)c1=O,.,.,?,?,-5%
COc1cc2[nH]c(=S)n(Cc3ccc(C)cc3)c(=O)c2cc1OC,56µM*,2,?,?,-25%
CCCCOc1ccc(C(=O)NCCc2csc3nc(-c4ccccc4F)nn23)cc1,.,.,0%,-15%,-22%
Cc1ccc(-c2csc3nc4cc(C(=O)NC5CCC(O)CC5)ccc4c(=O)n23)cc1 (stereo not drawn),56µM*,-1,-3%,-8%,2%
CC(C)c1nnc2n1N=C(c1ccc(Cl)cc1)CS2,-4%,0,.,.,.
Cc1ccc(Nc2nc(N)c([N+](=O)[O-])c(NCc3ccco3)n2)cc1C,-7%,2,?,16µM*,28µM*[quencher]
O=C(Cn1cc(SCc2ccc(F)cc2)c2ccccc21)N1CCCCC1,.,.,-3%,?,?
COc1ccc(OCCCCN(C)Cc2ccccc2)cc1,-26%,1,.,.,.
COc1ccc(-c2noc(CSc3nc(-c4ccccc4)cc(=O)[nH]3)n2)cc1OC,35µM*,-1,-5%,-7%,-13%
CC(=O)/C=N/Nc1ccccc1,6%,-1,-4%,1%,1%
C=CCSc1ccccc1C(=O)Nc1ncn[nH]1,-5%,-6,.,.,.
O=[N+]([O-])c1c(NCCO)cc(N2CCCCCC2)c2nonc12,-1%,-8,.,.,.
Cc1ccc(C(=O)Nc2nc(=O)[nH]s2)cc1,19%,3,-3%,-4%,1%
O=c1c2sc3ccccc3c2n(Cc2cccc(F)c2)c(=O)n1Cc1ccccc1,.,.,?,-2%,-22%
Cc1ccc(NC(=O)CSc2nsc(SCC(=O)Nc3ccc(C)cc3C)c2C#N)c(C)c1,6%,1,-10%,8%,-1%
CC(C)CC(=O)Nc1nnc(S(=O)(=O)N2CCc3ccccc32)s1,21%,3,12%,2.2µM*,?
SMILES,Sfp inh,FBPA coupling cs,Tau FP inhib,Tau ThT inhib,Tau fluor counter
CC1=C(C(=O)Nc2ccccc2C)C(c2ccc[nH]2)n2ncnc2N1 (stereo not drawn),.,.,-6%,-15%,-16%
N#Cc1ncc(-c2ccc3c(c2)OCCOCCOCCOCCO3)nc1C#N,10%,0,?,20µM*,-21%
NC(=S)N/N=C/c1coc2ccc(O)cc2c1=O,1.6µM*,2,0%,?,-11%
Fc1ccc(-c2nc3n(c2-c2ccncc2)CCS3)cc1,-4%,6,-3%,-15%,-13%
C=C(C)COc1ccc(-c2n[nH]c(C)c2-c2ccc(OC)c(OC)c2)c(O)c1,24%,-11,-10%,-9%,14µM*[quencher]
c1csc(-c2ccnc3ncnn23)c1,16%,-1,3%,0%,7%
O=C(CN1CCCc2ccccc21)N/N=C/c1c(O)ccc2ccccc12,6%,1,15%,?,14µM*[quencher]
CCOc1ccccc1CNC(=O)c1cc2n(n1)CCCN(Cc1ccc(C)cc1)C2=O,.,.,-7%,-11%,-7%
CC1(OC(=O)C2CCCC2)C(=O)C=C2C=C(c3ccsc3)N(CC3CC3)C=C2C1=O (stereo not drawn),18%,-34*!,-1%[11.6 µM],?,-12%[11.6 µM]
CCc1cccc2c(C(=O)COC(=O)/C=C/c3ccc(O)c(OC)c3)c[nH]c12,11%,-2,-9%,?,16µM*[quencher]
Cc1c(C(=O)Nc2cccc(Cl)c2)sc2nc3n(c(=O)c12)N=C(c1cccc(Br)c1)CS3,.,.,?,-14%,-11%
O=C(O)c1ccccc1N1C(=O)c2cccc3cccc(c23)C1=O,14%,2,.,.,.
O=C(N/N=C/c1ccc([N+](=O)[O-])s1)c1ccccc1,?,-2,4%,?,-19%
CN1CCc2c(sc3nc(NN)n(-c4ccc(Cl)cc4)c(=O)c23)C1,-18%,-2,.,.,.
Cc1cc(-c2nnc(-c3ccccc3)c(-c3ccccc3)n2)c(C)o1,14µM*,0,-1%,?,-9%
O=C(CN1C(=O)COc2ccc(S(=O)(=O)N3CCCC3)cc21)N1CCN(c2cccc(C(F)(F)F)c2)CC1,.,.,0%,-1%,-7%
COc1cc(/C=C2\SC(=O)N(c3cccc(Cl)c3)C2=O)cc([N+](=O)[O-])c1O,-8%,13,2%,8.9µM*,?
NS(=O)(=O)c1ccc(N/N=C/c2cn(-c3ccccc3)nc2-c2cccs2)cc1,10%,0,-11%,16µM*,13µM*[quencher]
CC(Oc1ccccc1)C(=O)Nc1ccc(OCc2cc(=O)n3ccsc3n2)cc1 (stereo not drawn),.,.,-17%,-2%,-11%
c1ccc(Nc2nc(-c3cccnc3)cs2)nc1,10%,0,8%,-5%,-16%
CCOC(=O)c1c(N)n(CC(C)NC(=O)C2CC2)c2nc3ccccc3nc12 (stereo not drawn),0%,7,-9%,-6%,-1%
NS(=O)(=O)c1ccc(NC(=S)Nc2ccc(S(=O)(=O)N3CCCC3)cc2)cc1,50µM*,1,?,-13%,?
O=C1C=C(Nc2ccccc2O)c2ccccc2C1=O,?,-60*,-11%,?,?
Cc1ccc(/C=C/C(=O)NCc2ccc3c(c2)OCO3)o1,-91%,0,-3%,-7%,1%
CCOC(=O)c1c(-c2ccccc2)oc2ccc(NS(=O)(=O)c3ccc(C)cc3)cc12,.,.,?,-1%,?
